This is a sample that favours compounds with a hit; in the whole collection about 19% have one here.
TGFb inhibitor: qHTS for Inhibitors of TGF-b | AID 588855, 2011 | Potency, µM (top dose mostly 46.1 µM), actives largely listed as inhibitors | 1.2% of 410,000 active | HepG2 CAGA-GFP TGF-b/SMAD3 reporter, GFP fluorescence, 18 h; TGF-beta stimulated, 500 pg/mL final; further: nearly all actives have a fitted effect of over 65% in size
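HEPG2 CAGA-GFP, 1000 cells/well; 2 h settle, 37 C; cpd via pin tool; TGF-b 500 pg/mL final; 18 h, 37 C; GFP imaging ex488/em500-530; %Activity normalised to -TGF-b and +DMSO controls; CRC fit, curve class.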
TDP1 block: qHTS Assay for Inhibitors of Tyrosyl-DNA Phosphodiesterase (TDP1) | Tyrosyl-DNA phosphodiesterase 1 (Homo sapiens), Q9NUW8 | recombinant TDP1, AlphaScreen DNA substrate cleavage | Potency, µM (top dose mostly 130 µM), most hits filed as inhibitors | 0.28% of 350,000 active | AID 485290, 2010; further: nearly all actives have a fitted effect of over 40% in size
Target sequence (Q9NUW8 whole entry, looked up): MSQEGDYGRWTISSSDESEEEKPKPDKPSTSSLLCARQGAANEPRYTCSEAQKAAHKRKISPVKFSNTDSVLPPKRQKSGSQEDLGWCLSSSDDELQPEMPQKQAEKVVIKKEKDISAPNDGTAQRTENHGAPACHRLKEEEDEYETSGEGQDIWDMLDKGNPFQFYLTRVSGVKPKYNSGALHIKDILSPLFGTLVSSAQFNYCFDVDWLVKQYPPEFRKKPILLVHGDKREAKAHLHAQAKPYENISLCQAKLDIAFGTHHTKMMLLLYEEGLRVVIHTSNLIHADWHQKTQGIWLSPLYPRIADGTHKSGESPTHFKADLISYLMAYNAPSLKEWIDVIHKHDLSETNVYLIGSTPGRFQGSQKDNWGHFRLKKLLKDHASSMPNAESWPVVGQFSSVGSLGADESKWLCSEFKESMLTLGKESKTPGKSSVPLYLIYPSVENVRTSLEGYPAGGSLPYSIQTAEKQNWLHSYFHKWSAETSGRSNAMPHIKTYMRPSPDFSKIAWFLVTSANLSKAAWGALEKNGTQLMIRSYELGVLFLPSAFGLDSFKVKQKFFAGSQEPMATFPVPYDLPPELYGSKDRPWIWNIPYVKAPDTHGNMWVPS
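Signal: AlphaScreen proximity between streptavidin donor and anti-FITC acceptor beads on intact substrate. Reaction: Tdp1 1 nM, substrate 15 nM final, 5 min RT after 15 min compound preincubation.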
IL-1B inflam inh: qHTS for Inhibitors of Inflammasome Signaling: IL-1-beta AlphaLISA Primary Screen; activity change, % at 57.5 µM; AID 743279, 2014; THP-1 LPS/ATP IL-1B secretion, AlphaLISA, 16 h; hits give low values; 4.7% of 360,000 active; in the data active means activity change below about -50%; inconclusive means mostly about -30% to -49%
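THP-1 cells pretreated 1 hr with compounds (up to 57.5 uM final), then stimulated with LPS (250 ng/mL final) plus ATP (1.25 mM final); secreted IL-1B measured by AlphaLISA after 16 hr, decreased signal indicating inhibition.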
TDP1 cell noCPT: qHTS for Inhibitors of human tyrosyl-DNA phosphodiesterase 1 (TDP1): qHTS in cells in absence of CPT; DT40 Tdp1-/- hTDP1 cells, no CPT, ATP luminescence, 48 h; Potency, µM (highest dose often 46.2 µM), actives largely listed as inhibitors; 15% of 420,000 active; AID 686978, 2013; further: nearly all actives have a fitted effect of over 55% in size
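Stably hTDP1-transfected Tdp1-null chicken DT40 cells were treated with library compounds minus camptothecin and grown for at least 48 hr at 37 °C, after which cellular ATP was quantified by luminescence.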
DT40 TDP1 CPT: qHTS for Inhibitors of human tyrosyl-DNA phosphodiesterase 1 (TDP1): qHTS in cells in presence of CPT; Potency, µM (highest dose often 46.2 µM), most hits filed as inhibitors; AID 686979, 2013; 12% of 420,000 active; chicken DT40 Tdp1-/-;hTDP1 cells + 20 nM CPT, ATP luminescence, 48 h; further: nearly all actives have a fitted effect of over 55% in size
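Chicken DT40 Tdp1-/- cells complemented with human TDP1, 400 cells/well, exposed to compounds plus 20 nM camptothecin for at least 48 h at 37 C; viability read as ATP content by CellTiter-Glo luminescence.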
HepG2 viability: qHTS for Inhibitors of TGF-b: Cytotox Counterscreen. Potency, µM (top dose mostly 46.1 µM), actives largely listed as cytotoxic. 0.76% of 410,000 active. HepG2 CAGA-GFP viability, ATP luminescence, 18 h
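HepG2 CAGA-GFP cells (1000/well, DMEM with 1% FBS) received compound, then TGF-beta at 500 pg/mL final, and were incubated 18 hours at 37 degrees C. Viability was read by CellTiter-Glo luminescence. Media-only wells were set as complete cell-killing and DMSO as no toxicity.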
A number is an active result; 0 = inactive; ? = inconclusive; - = not tested or not shown; ! = not confirmed by another sample; [ ] = dose if it differs, or a comment. Unless noted, the call rests on the fitted dose curve; in most records, active means well fitted curve in the direction sought with a large enough effect; inconclusive means small, poorly fitted or top-dose-only effect, or another doubt; inactive means no such curve, though single readings can be large; an effect the other way counts as inactive or inconclusive.

SMILES | TGFb inhibitor | TDP1 block | IL-1B inflam inh | TDP1 cell noCPT | DT40 TDP1 CPT | HepG2 viability
Cc1ccc(S(=O)(=O)N2CCOC23CCN(C(=O)c2ccccc2Br)CC3)cc1 | 0 | 0 | 0 | ? | ? | 0
CCN(CC)Cc1c(O)ccc2occ(C(=O)c3ccccc3)c12 | 0 | 0 | 0 | 0 | ? | 0
Cc1ccc2cc(/C=C/C(=O)c3ccco3)c(Cl)nc2c1 | ? | 0 | - | 21µM | 10µM | 0
CC1CCCN(CCCNC(=O)Cn2ncc3c([nH]c4ccccc43)c2=O)C1 (stereo not given) | 0 | 0 | - | 0 | 0 | 0
Cc1cc(Nc2cccc(O)c2)c2ccccc2n1 | - | 0 | - | - | - | -
CCCN(C(=O)CCn1cnc2onc(-c3ccc(F)cc3)c2c1=O)c1ccccc1C | ? | 0 | - | 16.4µM | 18.4µM | 0
N/C(=N\OC(=O)/C=C/c1ccccc1)c1ccccc1 | 0 | 0 | 0 | 0 | 0 | 0
C=CCn1cc(CN2CCC(C(=O)Nc3cccc(-c4cccc(Cl)c4)c3)CC2)c(C)n1 | ? | 0 | 0 | 16µM | 16µM | 16µM
Cc1ccc(S(=O)(=O)N(C)CCCN(C)c2nc(-c3cccs3)nc3ccccc23)cc1 | - | 0 | - | 11µM | 16µM | -
COc1cc(/C=N/Nc2nc(C)nc3c2cnn3-c2ccccc2)ccc1O | 0 | 0 | -100 | 2.9µM | 2.9µM | 0
COC(=O)C1=C(C(=O)OC)[C@@H]2Nc3ccccc3[C@@]23C[C@@H](C(=O)OC)N(S(=O)(=O)c2ccc4c(c2)OCCN4C)C3=N1 | - | 0[12.3 µM] | - | - | - | -
O=C(Nc1cccc(S(=O)(=O)NC2=NCCCCC2)c1)c1cc(-c2ccccc2Cl)nc2ccccc12 | 0 | 0 | 0 | ? | ? | 0
Cc1cccc(-c2noc(CN(C(=O)c3c(-c4ccccc4Cl)noc3C)C(C)C)n2)c1 | 0 | 0 | 0 | 18µM | 21µM | 0
CC(=O)c1cccc(NC(=S)NCCC2=CCCCC2)c1 | ? | 0 | 0 | 15µM | 16µM | 0
Cc1cccc(Cn2c(=O)n(-c3ccc(Cl)c(Cl)c3)c(=O)c3c(C)c(C)sc32)c1 | 0 | 0 | - | ? | 0 | 0
COc1cccc(C(=O)Nc2ccc(NC(=O)Cc3ccccc3)cc2)c1 | 0 | 0 | 0 | ? | 0 | 0
CC(=O)N1CCCc2cc(S(=O)(=O)NCc3ccccc3Cl)ccc21 | 0 | 0 | - | ? | ? | 0
O=C(CCn1nc(-c2ccccc2)c2ccccc2c1=O)NN1CCOCC1 | 0 | 0 | 0 | 0 | 0 | 0
CSc1nc(N2CCN(CCO)CC2)c2sc3nc(-c4ccco4)c4c(c3c2n1)CCC4 | - | 0 | - | - | - | -
COc1ccc(-c2[nH]ncc2/C=C(/C#N)C(=O)NC2CCCCCC2)cc1 | 0 | 0 | -88.2 | 18.4µM | ? | 0
COc1cccc(NC(=O)CSC2=NN3CCCC(=O)N=C3S2)c1 | 0 | - | 0 | ? | 0 | 0
Cc1onc(-c2ccccc2Cl)c1C(=O)Nc1cccc2nsnc12 | 0 | - | 0 | ? | ? | 0
CCOC(=O)N1CCN(C(=O)c2ccc3c(=O)n(CCC4=CCCCC4)c(=O)[nH]c3c2)CC1 | 0 | 0 | ? | 18µM | 16µM | 0
CN(CCc1ccccc1)C(CCc1ccccc1)C(=O)Nc1ccc2c(c1)OCCO2 (stereo not given) | ? | - | 0 | ? | ? | 0
COc1ccc(CC(=O)Nc2nnc(-c3cccc([N+](=O)[O-])c3)s2)cc1 | ? | 0 | 0 | 0 | 0 | 0
SMILES | TGFb inhibitor | TDP1 block | IL-1B inflam inh | TDP1 cell noCPT | DT40 TDP1 CPT | HepG2 viability
COc1cccc(CN(C)C(=O)c2ccc(NS(=O)(=O)c3ccc4[nH]c(=O)[nH]c4c3)cc2)c1OC | 0 | 0 | 0 | 0 | 0 | 0
CC(=O)OCCNc1cc(SCc2ccco2)c2nonc2c1[N+](=O)[O-] | ? | - | -52 | 18µM | ? | 0
CC(C)Oc1cccc(C(=O)Nc2ccc3oc(-c4cccc(Cl)c4)nc3c2)c1 | 0 | 0[12.3 µM] | - | 16µM | ? | 0
Cc1c(C)n(Cc2ccccc2)c2ccc(C(=O)NCc3ccco3)cc12 | 0 | 0 | - | 16µM | ? | 0
COCCCNC(=O)c1cnn(-c2ncc3c(n2)-c2ccccc2CCC3)c1C | - | - | - | 0 | 0[9.04 µM] | -
Cn1nc(C(F)(F)F)c(C#N)c1N1CCN(c2ccc(F)cc2)CC1 | 0 | 0 | 0 | 21µM | ? | 0
Cc1ccc(-c2nnc(Nc3ccccc3)c3ccccc23)cc1S(=O)(=O)N1CCN(C)CC1 | 0 | - | - | ? | ? | 0
Cc1oc(-c2ccc(Cl)cc2)nc1CN1CCC(C(=O)N2CCN(Cc3ccccc3)CC2)CC1 | 0 | 0 | -60 | ? | ? | 0
Cc1cc(C)c2c(n1)sc1c(=O)n(-c3cc(Cl)ccc3C)nnc12 | 0 | 0 | - | ? | 0 | 0
COc1ccc(CNc2ncnc3ccc(-c4ccccc4CN(C)C)cc23)c(OC)c1 | - | 0 | - | 10.3µM | 20.6µM | -
COc1ccc(CC(=O)N/N=C/c2c(C)n(C)c3ccccc23)cc1OC | ? | - | 0 | 9.2µM | 9.2µM | 0
OC(C[n+]1ccccc1)c1ccccc1 (stereo not given) | 0 | - | 0 | 0 | 0 | 0
Cc1cccnc1C(NC(=O)C1CCN(Cc2cn(C)c3ccccc23)CC1)c1ccc(Cl)cc1 (stereo not given) | ? | - | ? | 4.6µM | 4.6µM | 8.9µM
CCN(Cc1ccccc1)C(=O)c1ccc(C)c(S(=O)(=O)N2CCCCC2)c1 | 0 | 0 | 0 | 16µM | ? | 0
COc1cc(OC)c(N(C)S(=O)(=O)c2cccc(C(=O)Nc3nc(C)cs3)c2)cc1Cl | ? | 0 | 0 | ? | 16µM | 0
CCC(=O)Nc1ccc(NC(=O)CSc2nnc(-c3ccco3)n2CC)cc1 | 0 | 0 | 0 | 0 | 0 | 0

Screening results deposited in PubChem BioAssay by National Center for Advancing Translational Sciences (NCATS).
